Compound activity as filed in PubChem BioAssay.
A selection: hits, their analogues and other compounds. The true share with any hit is near 4%.
HIF-2a inh = blocks HIF-2a reporter activity. inhibition, % at 18.8 µM. AID 624352. hit rate 0.72% among 360,000. 786-0 RCC cells HIF-2a reporter, luciferase luminescence, overnight;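 active = inhibition of the luminescence signal of 40% or more relative to plate controls, in a single-dose primary screen at 18.75 µM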
Peg3 prom inh-1 = inhibitors of Peg3 promoter; HeLa PEG-Prom luciferase reporter, luminescence, overnight; inhibition, % at 20 µM; hit rate 1.7% among 360,000;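 active = inhibition of at least 50% at 20 µM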
LMP1 NFkB inh = inhibitors of Epstein-Barr LMP1-induced NF-kappaB reporter; hit rate 0.69% among 350,000; LMP1-induced NF-kappaB luciferase reporter cells, luminescence; inhibition, % at 12.5 µM; AID 504558; in the data active = inhibition above about 41%;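 also: 0% = neutral control wells and 100% = reference inhibitor control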
TRPM1 prom inh = MITF TRPM1 promoter inhibition in SK-MEL-5 cells | SK-MEL-5 TRPM1 promoter luciferase, 24 h | inhibition, % at 12.5 µM | hit rate 0.83% among 330,000 | AID 488899;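 active = mean inhibition across replicates of 60% or more, whatever share of single replicates reaches that level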
TROY signal inh = TROY signaling inhibition; Q293 LMP1-TROYcd NF-kB luciferase reporter, 4 h; hit rate 0.98% among 360,000; AID 1347056; inhibition, % at 10 µM;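 active = compounds whose plate-normalised and pattern-corrected inhibition of the luciferase reporter signal at the single screening dose is 50% or more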
TWEAK-Fn14 inh = blocks TWEAK-Fn14 interaction in a reporter cell assay. TWEAK-stimulated Fn14 reporter cells, luciferase luminescence, 8 h. inhibition, % at 10 µM. hit rate 2% among 360,000. AID 1159606; in the data active = inhibition above about 50%
Peg3 prom inh-2 = confirmation of Peg3 promoter inhibitors; hit rate 84% among 1,300; HeLa PEG-Prom luciferase reporter, luminescence, overnight; inhibition, % at 20 µM; shares compounds with Peg3 prom inh-1;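 active = at 20 µM dose, 40% or more inhibition averaged across four replicates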
Active calls of the source: *.

For NC(=O)C1Cc2ccccc2CN1C(=O)c1nn(Cc2ccccc2)c(=O)c2ccccc12 (stereo not drawn) the results were HIF-2a inh 5, Peg3 prom inh-1 -2, LMP1 NFkB inh 2, TROY signal inh -7 and TWEAK-Fn14 inh -17.
Screening CC(C)CN(C(=O)COC(=O)CCCc1c[nH]c2ccccc12)c1c(N)n(Cc2ccccc2)c(=O)[nH]c1=O returned HIF-2a inh 12, Peg3 prom inh-1 4, LMP1 NFkB inh 2, TRPM1 prom inh 0, TROY signal inh 13 and TWEAK-Fn14 inh -8.
Screening Cc1c([N+](=O)[O-])cc(N2C(=O)C=CC2=O)cc1[N+](=O)[O-] returned HIF-2a inh 21, Peg3 prom inh-1 105*, LMP1 NFkB inh 6, TRPM1 prom inh 50, TROY signal inh 7, TWEAK-Fn14 inh 7 and Peg3 prom inh-2 98*.
CC(C)(C)c1ccc(C(=O)c2c[nH]c(C(=O)NCc3cccnc3)c2)cc1 was read as HIF-2a inh -87, Peg3 prom inh-1 -79, LMP1 NFkB inh -30, TRPM1 prom inh -11, TROY signal inh 17 and TWEAK-Fn14 inh 10.
For Cc1cc(C)c2c(N)c3ccccc3nc2n1 the results were HIF-2a inh 15, Peg3 prom inh-1 87*, LMP1 NFkB inh -31, TRPM1 prom inh 66*, TROY signal inh -51, TWEAK-Fn14 inh -99 and Peg3 prom inh-2 91*.
For COc1c(C(=O)Nc2nnc(C3CC3)s2)csc1Cl the results were HIF-2a inh -189, Peg3 prom inh-1 -229, LMP1 NFkB inh -19, TRPM1 prom inh -35, TROY signal inh -35 and TWEAK-Fn14 inh -17.
Cn1cnc([N+](=O)[O-])c1Sc1nc(N)nc2c1ncn2C1OC(CO)C(O)C1O (stereo not drawn) was read as HIF-2a inh 21, Peg3 prom inh-1 61*, LMP1 NFkB inh -10, TRPM1 prom inh 41, TROY signal inh 3, TWEAK-Fn14 inh 18 and Peg3 prom inh-2 64*.
CC(c1nc2ccccc2n1Cc1ccccc1)n1c(-c2cnccn2)nc2ccccc21 (stereo not drawn) was read as HIF-2a inh 11.
Screening O=C(O)CCCCCCCCCCP(=O)(c1ccccc1)c1ccccc1 returned HIF-2a inh 21, Peg3 prom inh-1 9, LMP1 NFkB inh -8, TRPM1 prom inh 2, TROY signal inh 4 and TWEAK-Fn14 inh -94.
For C[C@H]1CNC(=O)c2c(C(=O)N3CCN(C(=O)OC(C)(C)C)CC3)ncn21 the results were HIF-2a inh 6, Peg3 prom inh-1 -9, TROY signal inh 7 and TWEAK-Fn14 inh -3.
For COc1ccc(N(CC(C)C)S(=O)(=O)c2nnc(NC(=O)CC(C)C)s2)cc1 the results were HIF-2a inh 25, Peg3 prom inh-1 9, LMP1 NFkB inh 2, TRPM1 prom inh 5, TROY signal inh 11 and TWEAK-Fn14 inh 3.
Screening O=C(Cc1ccc(NC2=NC3CS(=O)(=O)CC3S2)cc1)NCCc1ccccc1 (stereo not drawn) returned HIF-2a inh 16, Peg3 prom inh-1 -1, LMP1 NFkB inh -5, TROY signal inh 3 and TWEAK-Fn14 inh 3.
`C=C(C)CN1CCN(c2c(CCC#N)c(C)c(C#N)c3nc4ccccc4n23)CC1` gave HIF-2a inh 7, Peg3 prom inh-1 82*, LMP1 NFkB inh -9, TRPM1 prom inh 11, TROY signal inh -11, TWEAK-Fn14 inh -36 and Peg3 prom inh-2 41*.
`Cc1ccsc1/C=N/NC(=O)CSCc1ccc(Cl)cc1` gave HIF-2a inh -10, Peg3 prom inh-1 -21, LMP1 NFkB inh 4, TRPM1 prom inh -9, TROY signal inh -62 and TWEAK-Fn14 inh -27.
For C=CCc1cccc(/C=N/NC(=O)C(C)Nc2ccc(C)cc2)c1O (stereo not drawn) the results were HIF-2a inh 24, Peg3 prom inh-1 55*, LMP1 NFkB inh 17, TRPM1 prom inh 26, TROY signal inh 18, TWEAK-Fn14 inh 11 and Peg3 prom inh-2 41*.
Screening Clc1ccccc1/C=C/c1nc(-c2ccccn2)no1 returned HIF-2a inh 63*, Peg3 prom inh-1 61*, LMP1 NFkB inh 73*, TRPM1 prom inh inconclusive, TROY signal inh 77*, TWEAK-Fn14 inh 102* and Peg3 prom inh-2 47*.
For O=S(=O)(NCCOCC(F)(F)F)c1ccc2oc3ccccc3c2c1 the results were HIF-2a inh 15, Peg3 prom inh-1 9, LMP1 NFkB inh 6, TRPM1 prom inh 3, TROY signal inh 17 and TWEAK-Fn14 inh 26.
`CCN(CC)CCn1c2ccccc2c2cnc(N)c(C#N)c21` gave HIF-2a inh 36, Peg3 prom inh-1 91*, LMP1 NFkB inh -104, TRPM1 prom inh 55, TROY signal inh -4, TWEAK-Fn14 inh -9 and Peg3 prom inh-2 94*.
`COc1ccc(OC)c(-c2csc(NC(=O)Cn3[nH]c(=O)c4ccccc4c3=O)n2)c1` gave HIF-2a inh 0, Peg3 prom inh-1 55*, LMP1 NFkB inh -17, TRPM1 prom inh 3, TROY signal inh 13, TWEAK-Fn14 inh -22 and Peg3 prom inh-2 28.
For CCOC(=O)c1nc2sc(C)c(C)c2c(=O)[nH]1 the results were HIF-2a inh 6, Peg3 prom inh-1 5, LMP1 NFkB inh 1, TRPM1 prom inh 12, TROY signal inh -19 and TWEAK-Fn14 inh 1.
Cc1noc(C)c1S(=O)(=O)N(C)C[C@H]1Oc2ccc(NS(=O)(=O)c3ccccc3)cc2C(=O)N([C@H](C)CO)C[C@@H]1C was read as HIF-2a inh -2, Peg3 prom inh-1 -8, LMP1 NFkB inh 2, TRPM1 prom inh -10, TROY signal inh -1 and TWEAK-Fn14 inh -30.
COc1ccc(/C=C/C(=O)c2ccc3c(c2)OCCO3)cc1[N+](=O)[O-] was read as HIF-2a inh -61, Peg3 prom inh-1 71*, LMP1 NFkB inh 19, TRPM1 prom inh -26, TROY signal inh -34, TWEAK-Fn14 inh 37 and Peg3 prom inh-2 80*.
`O=C(/C=C/c1ccccc1)NC(NC(=S)Nc1ccc(C(=O)O)cc1)C(Cl)(Cl)Cl` (stereo not drawn) gave HIF-2a inh -5, Peg3 prom inh-1 -3, LMP1 NFkB inh -1, TRPM1 prom inh -14, TROY signal inh 0 and TWEAK-Fn14 inh -3.
For COC(CNC(=O)c1ccc2c3c(onc13)-c1ccccc1C2=O)OC the results were HIF-2a inh -169, Peg3 prom inh-1 102*, LMP1 NFkB inh -11, TRPM1 prom inh 80*, TROY signal inh -2, TWEAK-Fn14 inh -9 and Peg3 prom inh-2 99*.
